Cy5 interf NS3h = Cy5 fluorescence quenchers or enhancers, artefact control for HCV NS3 helicase inhibitor project, biochemical, ChemBridge library, Cy5 readout; actives 6% (n = 16,000); Cy5-dT15 DNA with NS3h, fluorescence interference; actives lie on both sides; signal over control mean, under 1 quenches; fluorescence interference ratio at 100 µM;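 active = compound fluorescence over control fluorescence at most 0.8, a quencher, or at least a set upper limit, an enhancer; inactive = ratio between 0.8 and the set upper limit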
NS3h inh CB = HCV NS3 helicase inhibitors, primary screen, biochemical, fluorescence polarization, ChemBridge library; inhibition, % at 100 µM; NS3h Cy5-dT15 DNA binding; Hepatitis C virus NS3 helicase; actives 1.6% (n = 16,000);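 active = inhibition above the average over every tested compound plus 3 SD, cut at about 40% in these data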
Numbers without * were called inactive. An excerpt weighted towards active compounds, which were near 6.8% of everything screened.

SMILES	Cy5 interf NS3h	NS3h inh CB
O=C(/C=C/c1ccccc1)NC(=S)Nc1ccc(NC(=O)c2ccco2)cc1	1.03	4.3
COC(=O)C1=C(C(=O)OC)SC(=C2C(=S)C(C)(C)N(C(=O)c3cccc([N+](=O)[O-])c3)c3ccc(OC)cc32)S1	0.525*	16.1
O=C(Nc1c(C(=O)N2CCCCCC2)cnn1-c1ccccc1)c1cccc(F)c1	1.27*	30.7
CCC(C(=O)Nc1ccc(C)cc1)c1ccccc1 (centres undefined)	1.26*	6.3
CC(C)C(=O)NS(=O)(=O)c1ccc(NC(=O)c2ccc(Cl)cc2)cc1	1.1	-17.3
O=C(CSc1cccc2cccnc12)OCC(=O)c1ccccc1	0.933	-9.5
CCc1ccc(-c2nc3cc(NC(=O)COc4ccccc4[N+](=O)[O-])ccc3o2)cc1	1.08	-3.0
CCOC(=O)c1sc(C)c2c(=O)n(CC(=O)NCc3ccccc3)c(C)nc12	1.05	1.4
CCC(=O)Nc1ccc(C(=O)Nc2c[nH]c(=O)[nH]c2=O)cc1	1.17	10.0
Cc1cc(C(F)(F)F)nn1CC(=O)Nc1sc2c(c1C(N)=O)CCC(C)C2 (centres undefined)	0.75*	10.5
COc1c(Cl)cc(C(=O)Nc2ccc(N3CCOCC3)cc2)cc1Cl	0.926	4.3
Cc1ccc(S(=O)(=O)N2CCC(O)CC2C)cc1 (centres undefined)	0.738*	19.5
COCCCNC(=O)c1ccc(CN(c2ccccc2)S(C)(=O)=O)cc1	0.792*	7.8
O=C1c2ccc(S(=O)(=O)c3ccc4c(c3)C(=O)N(CCO)C4=O)cc2C(=O)N1CCO	1.08	8.0
Cc1ccc(-c2nnc(Nc3ccc4c(c3)ncn4C)c3ccccc23)cc1	0.911	18.4
CCC(=O)Nc1ccc(S(=O)(=O)N2CCCCCC2)cc1	0.737*	-8.6
COc1ccc(CCNC(=O)C(=O)NCCCOC(C)C)cc1	1.09	6.4
CCOC(=O)N1N=C(c2ccc(F)cc2)CC1(O)C(F)(F)F (centres undefined)	1.06	5.1
O=c1c[n+]([O-])c2ccccc2n1OCc1ccccc1	0.899	1.3
CCN(Cc1ccccc1)C(=O)c1cc(C(=O)OC)cc([N+](=O)[O-])c1	0.664*	8.7
CCOc1ccc(C(=O)/C=C/c2ccc(C(=O)OC)cc2)cc1	0.967	-9.4
Cc1ccc(S(=O)(=O)N=C2C=C(Cl)C(=O)C(Br)=C2)cc1	0.606*	33.7
CCN(CC)c1ccc(NC(=O)c2cccc(Cl)c2Cl)cc1	1.07	6.9
CC(C)C(=O)Nc1ccc(N2CCOCC2)cc1	1.03	-1.6
CCOc1cc(/C=C2/C(=O)NC(=O)N(c3ccccc3)C2=O)cc(Br)c1O	0.931	9.9
SMILES	Cy5 interf NS3h	NS3h inh CB
N/C(=N/OC(=O)c1cccc(Br)c1)c1ccccn1	1.08	9.1
COc1ccc(N(CC(O)CN(Cc2ccccc2)Cc2ccccc2)S(=O)(=O)c2ccc(C)cc2)cc1 (centres undefined)	0.958	9.9
COc1ccc2occ(C(=O)c3ccc([N+](=O)[O-])cc3)c2c1	1.05	4.7
Cc1cccc(C)c1NC(=O)CO/N=C(/N)c1nonc1N	0.707*	15.0
O=C(COc1ccccc1)Nc1ccc(Cc2ccncc2)cc1	0.707*	20.4
O=C(Nc1c(C(=O)N2CCOCC2)cnn1-c1ccccc1)c1ccccc1	1.03	-1.8
COc1cc(OC)c([N+](=O)[O-])cc1C=O	0.654*	8.7
CCOCCOC(=O)c1ccc(NC(=O)COc2cc(C)cc(C)c2)cc1	0.964	1.8
COC(=O)c1cc(-c2ccc(/C=C(\C#N)c3nc4ccccc4[nH]3)o2)ccc1Cl	1.03	3.5
O=C(O)c1cccc2c(Br)ccc(C(=O)O)c12	0.677*	3.1
Cc1ccc(C(=O)N/C(=C\c2cccc([N+](=O)[O-])c2)C(=O)Nc2ccc(C)c(C)c2)cc1	1.2*	1.6
Cc1ccc(C(=O)N/C(=C\c2ccccc2F)c2nc(=S)[nH][nH]2)cc1	0.884	6.6
COc1cc(/C=C2/SC(=S)NC2=O)ccc1OCc1ccc(I)cc1	1.07	13.9
CN(C)CC(O)CN(c1ccccc1)S(=O)(=O)c1ccc([N+](=O)[O-])cc1 (centres undefined)	0.788*	0.0
COC(=O)c1ccc(NC(=S)NC(=O)c2ccc(OC)cc2)cc1	0.946	21.0
CC(=O)N/C(=C\c1cccc([N+](=O)[O-])c1)C(=O)NC(C)C	1	5.7
Cc1cccc(NC(=O)CSc2nsc(SCC(=O)Nc3cccc(C)c3)n2)c1	0.937	2.3
CCOC(=O)C1=C(C)N=c2s/c(=C\c3ccc(N(C)C)o3)c(=O)n2C1c1ccc(OCC)cc1 (centres undefined)	0.799*	0.7
O=C(c1cccc([N+](=O)[O-])c1)c1ccc2c(c1)C(=O)N(NC(=O)c1ccco1)C2=O	1.11	16.3
CCOC(=O)c1ccc(N2NC(=O)/C(=C/c3ccc(O)c(OCC)c3)C2=O)cc1	0.734*	1.7
COc1ccc(N(CC(=O)NCCc2ccc(OC)c(OC)c2)S(=O)(=O)c2ccc(OC)c(OC)c2)cc1	1.2*	24.4
O=C(NCCc1ccc(Cl)cc1)C(=O)NCc1ccccc1	1.06	5.5
CCc1ccc(NC(=O)C(=O)NCC2CCCO2)cc1 (centres undefined)	0.755*	18.0
Cc1cccc(Nc2cc(C)c(C#N)c3nc4ccccc4n23)c1	1.05	3.5
CCN(CC)S(=O)(=O)N=Cc1ccc(Cl)c(Cl)c1	1.07	5.4
SMILES	Cy5 interf NS3h	NS3h inh CB
N#C/C(=C\c1ccc(-c2ccc(Cl)cc2)o1)C(=O)Nc1cccc2ncccc12	0.547*	-41.5
COc1ccc(N(CC(=O)Nc2cccc(Br)c2)S(C)(=O)=O)cc1Cl	1.01	10.7
C=CCOc1ccc(Cl)cc1/C=C1/SC(=S)N(Cc2ccccc2)C1=O	1.01	0.3
O=C(O)CCCc1nc2ccccc2[nH]1	0.729*	1.2
O=C(NC(NC(=S)Nc1cc(Cl)ccc1Cl)C(Cl)(Cl)Cl)c1ccccc1Cl (centres undefined)	0.941	6.1
Cc1oc2cc(OCC(=O)OCc3ccccc3)ccc2c(=O)c1-c1nc2ccccc2s1	0.98	10.2
COc1ccc(N(CC(=O)Nc2cccc(Br)c2)S(=O)(=O)c2ccc(C)cc2)c(OC)c1	1.12	-6.9
CCOc1cccc(C(=O)Nc2ccc3nn(-c4ccc(F)cc4)nc3c2)c1	1.06	-24.4
Cc1ccsc1-c1ncnn1-c1sc2c(c1C#N)CCCC2	0.966	-6.1
O=C(COc1ccc(Cl)cc1)Nc1nc(-c2ccc(Cl)cc2)cs1	0.929	12.8
Cc1cc(C)nc(N=C(N)Nc2cc(Cl)cc(Cl)c2)n1	1.1	5.8
CCOc1c(Br)cc(/C=C(\C#N)c2nn(-c3ccccc3)c(N)c2C#N)cc1OC	0.98	3.5
C=CCOc1c(Cl)cc(/C=C2\C(=O)NC(=O)N(c3ccc(Cl)cc3)C2=O)cc1OC	0.899	7.6
COc1cc(/C=C2/SC(=S)NC2=O)ccc1OS(=O)(=O)c1ccccc1[N+](=O)[O-]	1.26*	5.3
CCCC1CCc2c(sc(NC(=O)/C=C\C(=O)O)c2C(N)=O)C1 (centres undefined)	0.99	1.3
COc1ccc(C2N(c3ccccc3)CCN2c2ccccc2)cc1O	0.753*	10.6
Cc1ccccc1OCCOc1ccc(/C=c2\sc3nc4ccccc4n3c2=O)cc1	1.11	12.9
COC(=O)C1=C(C)N(c2ccc(C)cc2)/C(=C\c2ccc(OCC(N)=O)cc2)C1=O	0.994	-2.6
O=C1N=c2ccccc2=C1c1sc(=S)n(C(Cc2ccccc2)C(=O)O)c1O (centres undefined)	0.847	28.6
Cc1cccc(NC(=O)c2ccc(-c3ccccc3)cc2)c1	1.13	6.9
C/C(=N/N=C\c1cccc([N+](=O)[O-])c1)C1C(=O)c2ccccc2C1=O	0.622*	8.7

Screening data from PubChem BioAssay.
